In assay [1] the test system is Plasmodium falciparum Sir2 (PF13_0152, Sir2A). Put plainly: pfSir2 binders on small-molecule microarrays, primary screen, biochemical, small-molecule microarray, 635 nm fluorescence (AID 1098).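 Also: score merges spot fluorescence intensity with its signal-to-noise ratio.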 The following applies: small-molecule microarray binding, fluorescence 635 nm; higher = more signal.
Assay [2] in a line: small-molecule microarray binders of probe aDKK1, primary screen, biochemical, biotinylated probe, 635/667 nm fluorescence (AID 1099).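 Also: score merges 667nm spot fluorescence with signal to noise across triplicate slides; reference of the scale not given here.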 The following applies: higher = more signal.
Assay [3] is described as follows: small-molecule microarray binders of probe aCHRDL2, primary screen, biochemical, biotinylated probe, 635/667 nm fluorescence (AID 1100). Particulars: higher = more signal.
Assay [4] is described as follows: splicing luciferase reporter signal modulators, primary screen, spliceosome inhibition project, cell-based, HEK293, splice +/- reporter (AID 1101).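 Also: HEK293 cells carrying a splicing-competent luciferase reporter gene; test concentration not given here.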 The following applies: luminescence, 24 h, higher = more signal, called active from +8 up or from −8 down. For orientation: In a reporter assay the amount or activity of a reporter protein is the signal.
In assay [5] the target is Fibroblast growth factor 10 (Homo sapiens) (UniProt O15520). Description: FGF10 binders on small-molecule microarrays, primary screen, biochemical, small-molecule microarray, 635 nm fluorescence (AID 1102). Particulars: FGF10 binding, fluorescence 635 nm, higher = more signal.
Fibroblast growth factor 10 (Homo sapiens), sequence (O15520 whole entry, looked up): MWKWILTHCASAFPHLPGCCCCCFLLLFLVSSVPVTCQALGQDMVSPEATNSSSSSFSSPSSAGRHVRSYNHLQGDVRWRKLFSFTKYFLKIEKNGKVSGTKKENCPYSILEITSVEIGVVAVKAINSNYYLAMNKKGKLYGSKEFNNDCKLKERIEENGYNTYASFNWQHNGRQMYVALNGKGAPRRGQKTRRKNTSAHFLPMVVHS
For assay [6], the system named is glycogen synthase kinase-3 (GSK3A per assay name; protocol says GSK3B). Put plainly: GSK3 binders on small-molecule microarrays, primary screen, biochemical, small-molecule microarray, 635 nm fluorescence, GSK3A (AID 1103). Also: the record names both GSK3A and GSK3B. The following applies: small-molecule microarray binding, fluorescence 635 nm; higher = more signal.
For assay [7], the target named is Epidermal growth factor receptor (Homo sapiens) (UniProt P00533). Put plainly: EGFR binders on small-molecule microarrays, primary screen, biochemical, small-molecule microarray, 635 nm fluorescence (AID 1104).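 Also: score merges 667 nm emission intensity with spot signal to noise over triplicate slides.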 The following applies: EGFR binding, higher = more signal.
Epidermal growth factor receptor (Homo sapiens), sequence (P00533 whole entry, looked up): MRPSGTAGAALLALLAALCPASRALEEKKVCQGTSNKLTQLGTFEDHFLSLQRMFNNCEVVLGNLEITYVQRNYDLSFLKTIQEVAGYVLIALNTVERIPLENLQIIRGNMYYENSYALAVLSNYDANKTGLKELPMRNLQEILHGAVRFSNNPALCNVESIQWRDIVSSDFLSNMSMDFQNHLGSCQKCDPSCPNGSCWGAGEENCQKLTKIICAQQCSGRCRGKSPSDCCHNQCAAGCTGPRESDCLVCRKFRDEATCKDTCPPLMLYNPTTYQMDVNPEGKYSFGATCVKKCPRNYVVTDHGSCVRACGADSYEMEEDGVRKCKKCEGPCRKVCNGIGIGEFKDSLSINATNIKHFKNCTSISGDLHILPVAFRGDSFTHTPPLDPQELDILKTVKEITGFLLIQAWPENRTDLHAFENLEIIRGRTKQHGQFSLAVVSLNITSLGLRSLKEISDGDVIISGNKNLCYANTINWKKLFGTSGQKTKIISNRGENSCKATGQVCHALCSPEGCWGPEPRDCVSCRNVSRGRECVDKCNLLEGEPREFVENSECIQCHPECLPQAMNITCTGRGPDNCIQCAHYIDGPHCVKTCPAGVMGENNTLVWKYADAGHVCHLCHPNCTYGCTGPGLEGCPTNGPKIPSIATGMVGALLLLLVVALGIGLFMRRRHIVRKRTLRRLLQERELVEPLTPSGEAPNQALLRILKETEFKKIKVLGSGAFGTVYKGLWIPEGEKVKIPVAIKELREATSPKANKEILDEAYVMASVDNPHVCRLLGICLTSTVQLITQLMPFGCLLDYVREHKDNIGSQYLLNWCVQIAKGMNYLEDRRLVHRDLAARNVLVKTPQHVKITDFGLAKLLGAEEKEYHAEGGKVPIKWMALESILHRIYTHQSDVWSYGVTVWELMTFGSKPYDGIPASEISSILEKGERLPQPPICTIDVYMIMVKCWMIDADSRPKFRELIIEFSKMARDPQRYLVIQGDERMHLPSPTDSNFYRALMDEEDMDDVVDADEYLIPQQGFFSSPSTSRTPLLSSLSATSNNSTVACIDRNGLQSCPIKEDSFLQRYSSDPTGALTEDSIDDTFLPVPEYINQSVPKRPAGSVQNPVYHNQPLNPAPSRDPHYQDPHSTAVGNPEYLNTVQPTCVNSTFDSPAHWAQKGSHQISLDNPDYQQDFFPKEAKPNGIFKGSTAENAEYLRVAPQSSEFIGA
Assay [8] addresses Follistatin-related protein 3 (Homo sapiens) (UniProt O95633). Description: FSTL3 binders on small-molecule microarrays, primary screen, biochemical, small-molecule microarray, 635 nm fluorescence (AID 1105).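 Also: score merges emission near 667 nm and signal to noise per printed spot across three slides.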 Particulars: FSTL3 binding, higher = more signal.
For assay [9], the target named is Dickkopf-related protein 1 (Homo sapiens) (UniProt O94907). Description: DKK1 binders on small-molecule microarrays, primary screen, biochemical, small-molecule microarray, 635 nm fluorescence scan (AID 1106).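 Also: score merges emission near 667 nm with signal to noise over three replicate slides.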 The following applies: DKK1 binding, higher = more signal.
Dickkopf-related protein 1 (Homo sapiens), sequence (O94907 whole entry, looked up): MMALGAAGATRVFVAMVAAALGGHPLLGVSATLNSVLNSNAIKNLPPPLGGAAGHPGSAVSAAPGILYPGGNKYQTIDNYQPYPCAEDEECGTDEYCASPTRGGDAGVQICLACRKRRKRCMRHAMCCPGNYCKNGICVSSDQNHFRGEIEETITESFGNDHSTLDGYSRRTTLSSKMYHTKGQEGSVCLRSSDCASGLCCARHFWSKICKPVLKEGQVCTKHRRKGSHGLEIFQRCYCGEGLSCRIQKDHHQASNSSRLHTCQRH
Assay [10] has as its system Inhibin beta A chain (activin A). Put plainly: INHBA (activin A) binders on microarrays, primary screen, biochemical, small-molecule microarray, 635 nm fluorescence scan (AID 1107).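 Also: mouse activin A protein probed at 4.33 µg/mL on printed slides; score merges bound-protein fluorescence near 667 nm with spot signal-to-noise.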 The following applies: small-molecule microarray binding, higher = more signal.

17 molecules from PubChem BioAssay can be followed below.

Calls of active or inactive are those of the source.

Follistatin-related protein 3 (Homo sapiens), sequence (O95633 whole entry, looked up): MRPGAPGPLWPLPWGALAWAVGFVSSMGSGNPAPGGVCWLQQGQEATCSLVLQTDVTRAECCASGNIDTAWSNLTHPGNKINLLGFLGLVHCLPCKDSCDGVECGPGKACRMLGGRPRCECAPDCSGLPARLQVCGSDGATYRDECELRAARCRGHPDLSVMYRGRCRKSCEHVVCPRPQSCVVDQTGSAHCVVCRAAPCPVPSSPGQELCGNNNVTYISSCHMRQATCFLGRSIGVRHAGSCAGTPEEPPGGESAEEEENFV

Regarding `CN(C)c1ccc(C(O)C2C=CC3C(=O)NC(=O)C3N2Nc2ccccn2)cc1` (stereo not given), the composite z-score in [1] is 1.15; in assay [2], 0.206; in assay [3], 0.201; in assay [5], 0.79; in assay [6], 0.464; in [7] it was 0.729. Besides, the composite z-score worked out at 1.45 in assay [8], 1.3 in [9] and 0.921 in assay [10]. Besides, in [4], the z-score was 0.936 (inactive).
For the molecule `CCCC[C@@H](O)C1=C(COC)C[C@H]2C(=O)N(Cc3ccccc3)C(=O)[C@H]2[C@H]1CO`, the composite z-score is 0.516 in [1]; -0.449 in assay [2]; -0.815 in [3]; 0.822 in [5]; 0.464 in [6]; 0.26 in assay [7]. Moreover, the composite z-score in assay [8] was found to be 1; in [9], 0.972; in assay [10] it was 0.44. For the same molecule, in [4], the z-score is 0.296 (inactive).
Take `O=C1OCCC=C[C@H]2OC34C=CCN(Cn5nnc6ccccc65)C(=O)[C@H]3N(CCCO)C(=O)[C@@H]4C12` (stereo not given in full): the composite z-score in [1] was -0.783; in assay [2], -0.264; in assay [3] it was 0.0963; in assay [5], -0.583; in [6], -0.789; in assay [7], -0.72. Further, the composite z-score in assay [8] was -1.46; in [9], -0.454; in [10] it was 0.148. Moreover, the z-score in assay [4] was -1.05 (inactive).
For the molecule `NCCCCCCNC(=O)[C@@H]1C[C@@H]2C(=O)N[C@@H](CCCCN)C(=O)N2[C@@H]1c1ccc(O)cc1`, the composite z-score is 1.32 in [1]; 0.13 in assay [2]; 0.462 in [3]; 0.523 in assay [5]; 0.456 in assay [6]; 0.456 in [7]. Further, the composite z-score worked out at 0.27 in assay [8], 1.16 in assay [9] and 0.899 in [10]. In assay [4], the z-score was -1.48 (inactive).
Consider `CC[C@@H]1C=C(C(=O)O)[C@H](c2ccccc2)N1S(=O)(=O)c1ccc(C)cc1`, for which the composite z-score in assay [1] was 1.69; in assay [2], 0.748; in assay [3], 0.853; in assay [5] it was 0.825; in [6], 0.52; in assay [7], -0.482. For the same molecule, the composite z-score in assay [8] was 0.0194; in [9], -0.294; in [10], 0.941. In addition, the z-score in assay [4] is 0.0795 (inactive).
As to `CCCC=C(CCC)[C@@H](NS(=O)(=O)c1ccc(C(F)(F)F)cc1)c1ccccc1`, the composite z-score was 0.156 in [1]; -0.001 in assay [2]; 0.614 in assay [3]; 0.0772 in assay [5]; 0.571 in assay [6]; -0.585 in assay [7]. Also, the composite z-score in assay [8] is -0.143; in assay [9], -0.61; in [10], 0.388. Moreover, in [4], the z-score is -0.172 (inactive).
For the molecule `Cc1ccc(S[C@]2(C(=O)NC(C)C)CC(=O)N(Cc3cc(C(F)(F)F)cc(C(F)(F)F)c3)[C@@H]2c2ccc(CO)cc2)cc1`, the composite z-score is 1.45 in [1]; -0.227 in assay [2]; 0.675 in assay [3]; -0.671 in [5]; -1.27 in assay [6]; -1.48 in assay [7]. Moreover, the composite z-score in assay [8] is -1.57; in assay [9] it was -1.5; in assay [10] it was -0.403. Besides, the z-score in assay [4] is 0.681 (inactive).
For the molecule `O=C1[C@H]2C=C(I)[C@H](C[C@@H]2OCCOCCO)[C@@]12CO2`, the composite z-score is 0.558 in assay [1]; -0.261 in [2]; -0.751 in [3]; 0.954 in assay [5]; 0.671 in assay [6]; 0.83 in assay [7]. For the same molecule, the results for the composite z-score in assay [8], in assay [9] and in assay [10] were 1.12, 0.459 and 0.555, respectively. In addition, the z-score in assay [4] is -0.0672 (inactive).
As for `CC1CC/C=C\[C@H]2OC34C=CCN(C(C)(C)C)C(=O)[C@H]3N(CCCCCO)C(=O)[C@@H]4C2C(=O)O1` (stereo not given in full), the composite z-score was 0.261 in [1]; -0.27 in assay [2]; 0.2 in [3]; -0.899 in assay [5]; -0.696 in assay [6]; -1.08 in assay [7]. The figures for the composite z-score in assay [8], in assay [9] and in assay [10] were -0.852, -1.16 and 0.0607, respectively. The z-score in assay [4] is -0.0565 (inactive).
`CCCCC(CC)C(O)C1C=CC2C(=O)N(c3ccccc3)C(=O)C2N1Nc1ccc(C#N)cc1` (stereo not given): the composite z-score was 0.976 in [1]; 1.33 in assay [2]; 0.813 in assay [3]; 1.11 in [5]; 1.32 in assay [6]; 0.217 in [7]. Besides, the composite z-score in [8] came to 1.28; in assay [9], 0.0492; in [10], 0.783. Further, the z-score in assay [4] is 0.037 (inactive).
With `CCCNC(=O)[C@@]1(C)c2ccccc2C(=O)N(c2ccc(C)cn2)[C@H]1c1ccc(CO)cc1`, the composite z-score in assay [1] was 0.732; in assay [2], -0.103; in assay [3] it was 0.649; in assay [5], -0.779; in assay [6], -0.158; in assay [7] it was -0.473. Further, the composite z-score is -0.223 in assay [8], -0.126 in [9] and 0.948 in assay [10]. Also, the z-score in assay [4] is 0.756 (inactive).
On to `COC(=O)[C@@]1(Cc2ccc(F)cc2)[C@H]2c3cc(C(=O)N(C)C)n(CCc4ccc(OC)c(Br)c4)c3C[C@H]2CN1C(=O)c1ccccc1`, for which the composite z-score in [1] is 0.514; in assay [2], 1.1; in assay [3], 0.732; in assay [5] it was 0.856; in [6], 0.182; in assay [7] it was -0.086. For the same molecule, the composite z-score in assay [8] was 0.145; in [9], -0.257; in assay [10], 1.01. In addition, the z-score in assay [4] is 1.6 (inactive).
Take `CCOc1cc(C(O)C2C=CC3C(=O)NC(=O)C3N2Nc2ccc(Cl)cc2Cl)ccc1O` (stereo not given): the composite z-score in assay [1] was -0.402; in [2] it was 0.737; in assay [3], 0.942; in [5], -0.251; in [6] it was -0.848; in [7] it was -0.238. For the same molecule, the composite z-score in [8] is -0.859; in assay [9] it was -0.765; in assay [10], 1.37. Besides, in [4], the z-score is 1.22 (inactive).
On to `C=CC[C@@H](OC(=O)Nc1ccc(SC)cc1)c1ccc(O)c(F)c1`, for which the composite z-score was 0.522 in assay [1]; 0.0488 in assay [2]; 0.404 in assay [3]; 0.214 in assay [5]; -0.0142 in assay [6]; -0.361 in assay [7]. The figures for the composite z-score in [8], in [9] and in assay [10] were 0.155, 0.183 and 0.77, respectively. In addition, the z-score in assay [4] is -1.79 (inactive).
`O=C(O)[C@@H]1[C@@H]2C(=O)N(c3ccccc3)C(=O)[C@@H]2C[C@@H]1Sc1ccccc1`: the composite z-score is 1.61 in assay [1]; 0.638 in [2]; 0.519 in [3]; -0.694 in assay [5]; -1.74 in [6]; -0.498 in assay [7]. Further, the results for the composite z-score in assay [8], in assay [9] and in assay [10] were -0.852, -1.19 and 0.656, respectively. Besides, the z-score in [4] was 0.393 (inactive).
On to `COC(=O)[C@@]1(Cc2ccc(OC)cc2)[C@H]2c3cc(C(=O)N(C)C)n(Cc4ccc(OC(F)(F)F)cc4)c3C[C@H]2CN1C(=O)c1ccccc1`, for which the composite z-score in [1] is 0.518; in assay [2], 0.34; in [3], 1.15; in assay [5], -0.19; in [6] it was -0.448; in assay [7], -0.274. For the same molecule, the composite z-score in [8] was -0.558; in [9], -0.995; in [10], 0.771. The z-score in [4] was 1.32 (inactive).
For `C=CCN1Cc2ccccc2[C@@H]2OC(c3ccc(OCCCO)cc3)=N[C@]2(CC=C)C1=O`, the composite z-score was 1.5 in assay [1]; 2.15 in assay [2]; 1.07 in [3]; 0.862 in assay [5]; 1.22 in assay [6]; 0.724 in assay [7]. Also, the composite z-score in [8] is 1.48; in assay [9], 1.33; in [10], 1.68. Further, the z-score in [4] was -1.25 (inactive).
